TEAD-YAP block – TEAD-YAP interaction inhibition | HEK-TIYL cells, TEAD-Gal4/YAP UAS-luciferase luminescence | 1.4% of 640,000 active | AID 1259422 | inhibition, % at 9.12 µM; in the data active = inhibition above about 32%;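 note: 0% = median of test compound wells and 100% = reference inhibitor wells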
GPR151 activ – activators of human GPR151; Q8TDV0; activation, % at 11.2 µM; 1% of 650,000 active; PathHunter beta-arrestin GPR151 cells, luminescence; in the data active = activation above about 4.9%;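 note: 0% = median of compound wells and 100% = cells with positive control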
FBW7 activator – activators of human E3 ligase FBW7; Q969H0; AlphaScreen FBW7–phospho-cyclin E peptide binding, activator screen; normalized activity (activation), % at 26.1 µM; 0.13% of 650,000 active; AID 1259310; in the data active = normalized activity above about 1.9%;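 note: purified mutant Fbw7 with reduced substrate affinity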
MITF inh – human MITF inhibition, primary screen. 0.91% of 650,000 active. inhibition, % at 2.6 µM. AlphaScreen MITF homodimerization, bead proximity signal. AID 1259374. O75030; in the data active = inhibition above about 50%;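 note: 0% = vehicle wells with protein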
Target sequence (O75030 whole entry, looked up): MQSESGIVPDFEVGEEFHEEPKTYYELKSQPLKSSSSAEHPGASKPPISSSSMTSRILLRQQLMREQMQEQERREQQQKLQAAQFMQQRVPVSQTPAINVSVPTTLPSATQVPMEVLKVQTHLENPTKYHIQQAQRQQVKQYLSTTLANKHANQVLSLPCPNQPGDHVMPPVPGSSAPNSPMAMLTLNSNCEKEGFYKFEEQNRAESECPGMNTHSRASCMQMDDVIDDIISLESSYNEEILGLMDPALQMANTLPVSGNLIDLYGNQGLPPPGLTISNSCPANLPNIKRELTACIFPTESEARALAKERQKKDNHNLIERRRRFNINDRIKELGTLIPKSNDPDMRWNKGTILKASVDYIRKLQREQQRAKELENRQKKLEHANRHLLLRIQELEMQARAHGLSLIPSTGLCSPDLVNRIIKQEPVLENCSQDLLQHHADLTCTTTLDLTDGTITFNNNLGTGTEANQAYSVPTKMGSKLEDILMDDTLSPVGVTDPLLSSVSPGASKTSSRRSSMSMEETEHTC
MITF confirm – human MITF inhibition, confirmation | shares compounds with MITF inh | AID 1259372 | AlphaScreen MITF homodimerization, biotin/His-MITF beads | 16% of 4,700 active | inhibition, % at 2.6 µM;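 active = inhibition above a cutoff derived from the DMSO control wells, cut at about 28% in these data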;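 note: 0% = MITF dimer wells with DMSO only; inhibitors lower the bead chemiluminescence by keeping MITF from dimerizing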
AlphaScreen DR – counter-screen: compounds optically interfering with AlphaScreen | shares compounds with MITF inh | AlphaScreen optical interference counterscreen, cell-free | IC50, µM | 6% of 480 active; call rule not given here
AlphaScreen intf2 – counter-screen: compounds optically interfering with AlphaScreen; 7.6% of 4,700 active; inhibition, % at 2.6 µM; LysRS AlphaScreen counterscreen, signal interference, triplicate; shares compounds with MITF inh;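 active = inhibition above a cutoff derived from the DMSO control wells, cut at about 30% in these data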
The depositor's hits bear a star; . = not tested or not shown; ! = not active in a repeat. A selection: hits, their analogues and other compounds. The true share with any hit is near 3.4%.

SMILES	TEAD-YAP block	GPR151 activ	FBW7 activator	MITF inh	MITF confirm	AlphaScreen intf2	others
CN1CCN(Cc2cc(F)ccc2F)CC1	-10	1	0	69*	16	14
CCOC(=O)c1c(C)n(Cc2ccco2)c2c1cc(O)c1ccccc12	-18	0	0	21	.	.
Cc1ccccc1N1CCN(Cc2ccc([N+](=O)[O-])cc2)CC1	-3	0	0	0	.	.
CCC(CC)N1CCN(Cc2ccc(OC)c(OC)c2)CC1	0	1	0	69*	12	-1
O=P(O)(NC1CCCCC1)NC1CCCCC1	-1	1	0	-6	.	.
CCOC(=O)C1C2NC(=S)N(c3ccc(CC)cc3)C1(C)Oc1c(OCC)cccc12 (stereo not drawn)	5	-1	0	54*	42*	27	AlphaScreen DR=>5.5
CC1O[C@@H](OC2C[C@@H](O)[C@]3(CO)[C@H]4[C@H](O)C[C@]5(C)C(C6=CC(=O)OC6)CC[C@]5(O)[C@@H]4CC[C@]3(O)C2)C(O)[C@@H](O)[C@H]1O (stereo partly drawn)	.	0	0	-1	.	.
Oc1ccc(CN2CCN(c3ccc(Cl)cc3)CC2)cc1	-3	2	0	11	.	.
Cc1ccccc1CN1CCN(C(=O)COc2ccccc2)CC1	-2	2	0	60*	8	9
O=C(COc1ccccc1)N1CCN(Cc2ccccn2)CC1	3	1	0	78*	-1	2
CCOc1ccc(CN2CCN(Cc3cccc(C)c3)CC2)cc1	14	1	0	54*	1	4
CSc1ccc(CN2CCN(Cc3ccccc3Br)CC2)cc1	2	0	0	75*	12	26
CCOC(=O)C1=C(C)OC(N)=C(C#N)C12C(=O)Nc1ccc(Br)cc12 (stereo not drawn)	0	1	0	4	.	.
COc1cccc(CN2CCN(Cc3ccccc3Cl)CC2)c1	-11	0	0	86*	26	13
CCc1ccc(CN2CCN(Cc3ccccc3F)CC2)cc1	-5	0	0	71*	-3	0
O=C1CCC(N2C[C@H]3C[C@@H](C2)c2cccc(=O)n2C3)CCN1Cc1ccc(F)c(F)c1 (stereo partly drawn)	-7	0	0	5	.	.
Cc1ccc(CN2CCN(C(C)C)CC2)cc1	7	0	0	54*	-4	-6
O=C1CC(=O)N(c2cccc(Cl)c2)C(=S)N1	0	1	0	15	.	.
CCC(C)N1CCN(Cc2ccc(Cl)cc2)CC1 (stereo not drawn)	2	0	0	74*	9	14
CCCN(CCC)[C@@H]1CCc2cccc(O)c2C1	4	1	0	2	.	.
CCOC(=O)c1c(CN2CCCC2)n(Cc2ccccc2)c2cc(Br)c(O)cc12	-17	1	0	-6	.	.
N#Cc1c(/N=C/N2CCCCC2)sc2c1CCCCC2	9	0	-1	-6	.	.
O=C(Nc1nccs1)c1c(O)c2ccccc2n(Cc2ccccc2)c1=O	6	3	0	6	.	.
CN1CCN(Cc2ccc(Cl)cc2)CC1	-1	-1	0	39	.	.
CCN1CCN(Cc2ccc(NC(=O)CCc3nc(C4=CCN(C)CC4)no3)cc2)CC1	5	0	3.9*	59*	63*	42*
SMILES	TEAD-YAP block	GPR151 activ	FBW7 activator	MITF inh	MITF confirm	AlphaScreen intf2	others
COCC1CCCN(CC(=O)Nc2cccnc2)C1 (stereo not drawn)	-5	-1	0	75*	11	14
Cc1cccc(CN2CC3CC(C2)c2cccc(=O)n2C3)c1 (stereo not drawn)	5	-1	0	0	.	.
COc1ccc(CN2CCN(C)CC2)cc1Br	7	1	1	73*	3	10
CCc1ccc(CNCCc2c[nH]c3ccccc23)cc1	3	0	0	19	.	.
CCC(C)N1CCN(Cc2cc(OC)ccc2OC)CC1 (stereo not drawn)	-7	1	0	57*	-2	3
COc1ccc(CCNCc2cc(OC)c(OC)cc2OC)cc1	7	-1	0	61*	-4	-3
C1CCC(N2CCN(C3CC4CCC3C4)CC2)C1 (stereo not drawn)	-4	1	0	67*	-2	1
CCC(C)N1CCN(Cc2cc(OC)c(OC)c(OC)c2)CC1 (stereo not drawn)	-1	-1	0	75*	3	1
C[N+]1(C)C2CCC1CC(OC(=O)C(CO)c1ccccc1)C2 (stereo not drawn)	-5	0	0	63*!	-1	-10
CCn1c2ccccc2c2cc(CN3CCN(C)CC3)ccc21	4	0	0	63*	14	13
CN1C(=O)NC(=O)/C(=C/c2cccs2)C1=O	-3	3	0	11	.	.
O=C(Nc1nc2ccc(Br)cc2s1)c1c(O)c2c(n(Cc3ccccc3)c1=O)CCCC2	8	0	0	-4	.	.
COc1ccc(CN2CCN(c3ccccc3F)CC2)cc1OC	-5	0	0	52*	15	-9
COc1cc(/C=C\c2ccc(OC)c(O)c2)cc(OC)c1	.	2	.	8	.	.
N#Cc1cc(F)c(N2CCNCC2)cc1Cl	3	0	0	1	.	.
CCOC(=O)C1=C(N)OC(C)=C(C(=O)OCCOC)C12C(=O)Nc1ccccc12 (stereo not drawn)	-6	1	0	14	.	.
CN1CCN(c2nc3ccc([N+](=O)[O-])cc3s2)CC1	-60	-1	0	9	.	.
COc1ccccc1CN1CCN(Cc2cccc(C)c2)CC1	-7	-2	0	69*	8	9
COc1ccccc1CN1CCN(Cc2ccccc2OC)CC1	-8	-1	0	75*	3	3
Cc1ccc(N2Cc3ccccc3C2=N)cc1Cl	-29	-5	0	14	.	.
O=c1c2ccccc2nc(/C=C/c2ccccc2)n1-c1cc(Cl)cc(Cl)c1	0	-1	0	6	.	.
N/C(=N\[N+](=O)[O-])N/N=C\c1ccc(-c2ccccc2C(=O)O)o1	14	1	0	2	.	.
C[N+]1(C)CCC(OC(=O)C(c2ccccc2)c2ccccc2)CC1	3	-1	0	-9	.	.
Cc1cccn2c(CNC(C)Cc3cccnc3)c(C(=O)N3CCCCC3)nc12 (stereo not drawn)	0	-1	0	1	.	.
CN(C)C1C(=O)C(C(N)=O)=C(O)C2(O)C(=O)C3=C(O)c4c(O)cccc4C(C)(O)C3CC12 (stereo not drawn)	15	-1	0	51*	43*	3	AlphaScreen DR=>6.5

Source: PubChem (The Scripps Research Institute Molecular Screening Center)
